nsP2pro inh = Primary qHTS for inhibitors of NSP2Pro chikungunya virus (CHIKV); Polyprotein P1234 (Chikungunya virus (strain S27-African prototype)), Q8JUX6; FRET peptide cleavage, nsP2pro, fluorescence 1 h; Potency, µM (titrated, usually from 24.9 µM), for the others: at the highest dose activity change, negative = inhibition, most hits filed as inhibitors; hit rate 1.1% among 31,000; AID 1964107, 2024; further: nearly all actives have a fitted effect of over 60% in size
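Purified recombinant nsP2pro (150 nM final) in 10 mM Tris-HCl pH 8.0 with 0.01% Tween 20 was preincubated 15 min at room temperature with compound (7 concentrations, up to 25 uM). FRET peptide 2 substrate (2.5 uM final) was then added; fluorescence was read after 1 h.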
nsP2 cell sec = Secondary cell base assay for inhibitors of NSP2Pro Chikungunya virus (CHIKV) | Potency, µM (doses to about 51.1 µM), for inactives: top-dose activity change, negative = inhibition, actives largely listed as inhibitors | cell-based CHIKV nsP2 protease reporter assay | hit rate 10% among 450 | AID 1964100, 2024 | shares compounds with nsP2pro inh; further: nearly all actives have a fitted effect of over 70% in size
NSP2 full ctr = Selectivity profile for inhibitors of NSP2Pro chikungunya virus (CHIKV): Full length NSP2 enzyme counterscreen (CHIKV-NSP2); shares compounds with nsP2pro inh; Full-length CHIKV NSP2 protease enzymatic counterscreen; Potency, µM (highest dose often 50.7 µM), without a hit: at the highest dose activity change, negative = inhibition, most hits filed as inhibitors; hit rate 39% among 410; AID 1964101, 2024; further: nearly all actives have a fitted effect of over 65% in size
Furin counter = Selectivity profile for inhibitors of NSP2Pro chikungunya virus (CHIKV): Human furin counterscreen; Recombinant human furin enzymatic counterscreen, fluorogenic substrate; hit rate 6% among 410; shares compounds with nsP2pro inh; Potency, µM (highest dose often 50.6 µM), for inactives: at the highest dose activity change, negative = inhibition, actives largely listed as inhibitors
nsP2 NS23 pep = Selectivity profile for inhibitors of NSP2Pro chikungunya virus (CHIKV): Endogenous NS2/3 peptide Counterscreen; Purified CHIKV nsP2 protease, endogenous NS2/3 peptide cleavage; Potency, µM (titrated, usually from 51 µM), for inactives: at the top dose activity change, negative = inhibition, usual class: inhibitors; shares compounds with nsP2pro inh; hit rate 34% among 410; further: nearly all actives have a fitted effect of over 55% in size
Papain cs = Selectivity profile for inhibitors of NSP2Pro chikungunya virus (CHIKV): Papain Counterscreen; shares compounds with nsP2pro inh; purified papain protease activity, enzymatic inhibition; Potency, µM (top dose mostly 51 µM), without a hit: at the top dose activity change, negative = inhibition, hits mostly inhibitors; hit rate 5% among 410
nsP2pro confirm = Confirmatory qHTS for inhibitors of NSP2Pro chikungunya virus (CHIKV); shares compounds with nsP2pro inh; CHIKV nsP2 protease enzymatic activity, qHTS; Potency, µM (highest dose often 25.5 µM), inactives show at the highest dose activity change, negative = inhibition, hits mostly inhibitors; hit rate 43% among 410; AID 1964105, 2024; further: nearly all actives have a fitted effect of over 75% in size
HCV NS3 4A cs = Selectivity profile for inhibitors of NSP2Pro chikungunya virus (CHIKV): NS34A-HCV Counterscreen; shares compounds with nsP2pro inh; HCV NS3/4A protease biochemical counterscreen; Potency, µM (titrated, usually from 50.9 µM), usual class: inhibitors; hit rate 20% among 410; AID 1964106, 2024; further: nearly all actives have a fitted effect of over 55% in size
The depositor's hits bear a star; i = inactive; ? = inconclusive; ! = a repeat was not active; [ ] = remark or other dose. The entries come from a sample that favours hits as a whole. The call rests on the fitted dose curve. On the % scale 0 is the no-effect control and ±100 the full control effect; potency means the concentration at half of the fitted maximal effect.

SMILES	nsP2pro inh	others
CCOc1ccc(CCNC(=O)C2CCCCC2)cc1OCC	i
O=C(Nc1ccc(Cl)cc1)c1ccc2c(c1)N(Cc1ccccc1)CCS2	-5%
COc1ccc(-c2ccc3cc(C(=O)O)ccc3c2)cc1C12CC3CC(CC(C3)C1)C2	-21%
COc1ccc(-c2nc(S(=O)(=O)c3ccc(C)cc3)c(NCc3ccccc3)o2)cc1	4.5µM*	nsP2 cell sec=?;NSP2 full ctr=?;Furin counter=-4%;nsP2 NS23 pep=?;Papain cs=13µM*;nsP2pro confirm=8µM*;HCV NS3 4A cs=i
C#CC(=O)N(c1ccc(OC)cc1OC)C(C(=O)NCC(=O)OCC)c1cccs1 (stereo not drawn)	0.62µM*	nsP2 cell sec=-17%;NSP2 full ctr=1.3µM*;Furin counter=-5%;nsP2 NS23 pep=2.9µM*;Papain cs=-8%;nsP2pro confirm=0.8µM*;HCV NS3 4A cs=i
COc1ccccc1NC(=O)C1=C(C)Nc2nc(-c3ccco3)nn2C1c1ccccc1F (stereo not drawn)	?	nsP2 cell sec=19%
COc1cc2ccccc2cc1C(=O)Nc1ccc(Cl)c(-c2nc3ccccc3o2)c1	-25%
Nc1ccc(-c2ccc(NC(=O)c3cccs3)cn2)cc1	5%
CC1(C)CCC(C)(C)c2cc([S+](=O)([O-])N3CCN([S+](=O)([O-])c4c(F)cccc4F)CC3)ccc21	-5%
CCN(CC)C(=O)C1CCN(c2nnc(C)c3c(C)n(-c4ccc(Cl)cc4)nc23)CC1	-22%
O=C(C1CC1)N1CCC(C(=O)N2CC(Oc3ccc4c(c3)OCO4)C2)CC1	7.9µM*	nsP2 cell sec=7%;NSP2 full ctr=13µM*;Furin counter=-9%;nsP2 NS23 pep=?;Papain cs=-2%;nsP2pro confirm=8µM*;HCV NS3 4A cs=7.3µM*
CC(C)(C)NC[C@H](O)COc1cccc2c1CCCC2=O	-10%
CCOc1ccc(CCNC(=O)c2ccccn2)cc1OCC	0%
O=C(Cc1ccccc1)NCc1ccnc2[nH]ccc12	-1%[39.2 µM]
CCOc1ccc(NC(=O)NCCc2noc(C)n2)cc1	-4%
CC(=O)NC1(C)CCN(Cc2cnc(-c3cccc(F)c3)s2)CC1	0%[39.2 µM]
CCCS(=O)(=O)Nc1ccc(=O)n2c1[C@@H]1C[C@@H](CN(C(=O)c3ccc(F)cc3)C1)C2	-1%[39.2 µM]
Cn1cc(-c2ccc3c(n2)CN(Cc2ccc(F)cc2)C(=O)CO3)cn1	-4%[39.2 µM]
COc1ccc(Oc2c(Cl)cnn(-c3cc(C)cc(C)c3)c2=O)cc1	0%
CC(=O)c1ccc2c(c1)N(CCCN1CCN(CCO)CC1)c1ccccc1S2	-9%
O=C1C=CC2OC(c3ccccc3)C(O)C2O1 (stereo not drawn)	?	nsP2 cell sec=?;NSP2 full ctr=?;Furin counter=-4%;nsP2 NS23 pep=?;Papain cs=-9%;nsP2pro confirm=?;HCV NS3 4A cs=?
Oc1cccc(O)c1O	8.8µM*	nsP2 cell sec=-19%;NSP2 full ctr=15µM*;Furin counter=-15%;nsP2 NS23 pep=8.2µM*;Papain cs=-12%;nsP2pro confirm=1.8µM*;HCV NS3 4A cs=3.3µM*
OCC1OC(Oc2cc(O)cc(/C=C/c3ccc(OC4OC(CO)C(O)C(O)C4O)cc3O)c2)C(O)C(O)C1O (stereo not drawn)	7%[10 µM]
CCCCNc1ncc2c(-c3ccc(F)cc3)nn(CC3CCC(N)CC3)c2n1 (stereo not drawn)	68%[10 µM]
CC1CCN(S(=O)(=O)c2ccc3c(c2)oc(=O)n3CC(=O)O)CC1	-21%
SMILES	nsP2pro inh	others
COCCn1c(C)cnc1CCNS(=O)(=O)c1cc(OC)ccc1OC	1%
c1c2c(cc3c1OCO3)-c1cc3ccc4c(c3c[n+]1CC2)OCO4	?	nsP2 cell sec=-6%;NSP2 full ctr=?;Furin counter=4.1µM*;nsP2 NS23 pep=?;Papain cs=-22%;nsP2pro confirm=?;HCV NS3 4A cs=i
CC(C)(C)OC(=O)N1CCN(c2ccc(NCc3ccnc(-c4ccc(C#N)cc4)n3)cc2)CC1	i
Cc1ccc(S(=O)(=O)O)cc1	7%
O=C(CCn1ccc(=O)[nH]c1=O)N[C@H](c1cccs1)C1CC(O)C1 (stereo partly drawn)	i
CCN1/C(=C/C(C)=O)Sc2ccc(OC(C)=O)cc21	-3%
COC[C@@H]1OC(=O)/C(=C\N(C)CCCN(C)C)C2=C(O)C(=O)C3=C([C@@H](OC(C)=O)C[C@@]4(C)[C@@H]3CC[C@@H]4O)[C@@]21C	-11%
O=C1c2c(O)ccc(O)c2C(=O)c2c(NCCNCCO)ccc(NCCNCCO)c21	219%
CC1CCc2c(sc(NC(=O)COc3ccccc3)c2C(=O)Nc2ccccc2Cl)C1 (stereo not drawn)	-3%
Nc1c(Br)cc(Br)cc1CNC1CCC(O)CC1 (stereo not drawn)	7%
CC1CCc2c(sc(NC(=O)Cn3nnc(-c4ccc(C(F)(F)F)cc4)n3)c2C#N)C1 (stereo not drawn)	-22%
O=C(c1cc(-c2ccco2)[nH]n1)N1CCC(n2cnc3ccccc32)C1 (stereo not drawn)	0.71µM*	nsP2 cell sec=?;NSP2 full ctr=7.3µM*;Furin counter=-8%;nsP2 NS23 pep=?;Papain cs=-3%;nsP2pro confirm=?;HCV NS3 4A cs=3.3µM*
O=C(O)CCCCC1CCSS1 (stereo not drawn)	267%
O=C(Cn1c(=O)n(CC2CCC(C(=O)NCCc3ccccc3)CC2)c(=O)c2ccccc21)Nc1cccc(F)c1 (stereo not drawn)	-17%
CC1(C)O[C@H]2CC(=O)OC[C@@]23C1=C(O)C(=O)[C@]1(C)C3CC[C@@]2(C)[C@H](c3ccoc3)OC(=O)[C@H]3O[C@]321 (stereo partly drawn)	?	nsP2 cell sec=0%[17.6 µM];NSP2 full ctr=-7%[17.3 µM];Furin counter=-3%[17.3 µM];nsP2 NS23 pep=i;Papain cs=-13%[17.2 µM];nsP2pro confirm=10%[8.62 µM];HCV NS3 4A cs=?
